This passage reports inhibition results from PubChem BioAssay.

Each structure is given as a SMILES string. Values without a mark were called inactive. No rule for the calls is given here.

The target in this assay is Pantothenate synthetase (Mycobacterium tuberculosis (strain ATCC 25618 / H37Rv)) (UniProt P9WIL5). Description: Recombinant Mtb pantothenate synthetase (PanC) inhibitors, coupled enzyme, confirmatory (AID 375).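 Also: 0% = full reaction with vehicle and 100% = no enzyme background.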 Particulars: coupled enzyme assay; at 10 µM, stronger effect = higher value.
Chain of Pantothenate synthetase (Mycobacterium tuberculosis (strain ATCC 25618 / H37Rv)) (P9WIL5 whole entry, looked up): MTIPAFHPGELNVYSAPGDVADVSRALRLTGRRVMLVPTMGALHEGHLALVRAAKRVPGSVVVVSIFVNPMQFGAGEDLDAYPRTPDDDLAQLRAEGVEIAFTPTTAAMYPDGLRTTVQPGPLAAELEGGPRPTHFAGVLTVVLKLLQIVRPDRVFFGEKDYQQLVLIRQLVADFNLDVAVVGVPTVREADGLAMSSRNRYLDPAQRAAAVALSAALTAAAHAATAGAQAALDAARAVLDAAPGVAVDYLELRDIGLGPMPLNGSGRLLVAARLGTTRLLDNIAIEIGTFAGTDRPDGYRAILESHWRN

With `Cc1cc(NC(=O)C23CCC(C)(c4nc5cc(Cl)c(Cl)cc5nc42)C3(C)C)no1` (centres undefined), the inhibition is 0%.

Regarding `Cc1nc2ccc(C(=O)O)cc2c2c1CC(C)S2` (centres undefined), the inhibition was 0%. The value for `O=C(Nc1ccc2c(c1)OCO2)C(c1ccccc1)N1CCC2(CC1)OCCO2` (centres undefined) was 0%; that for `Cc1oncc1C(=O)Nc1ccc(C(F)(F)F)cc1` was 8%; that for `COC(=O)c1c(N)nc(C)n1-c1ccc(OC)cc1` was 0%. For the compound `CCCCC(=O)O[C@]1(C(=O)CO)CC[C@H]2[C@@H]3CCC4=CC(=O)CC[C@]4(C)[C@H]3[C@@H](O)C[C@@]21C`, the inhibition was 10%.

With `COc1ccccc1C(=O)Nc1ccc(N2CCN(Cc3ccccc3)CC2)cc1`, the inhibition is 0%. As for `Cn1c(Cc2cccs2)nnc1SCC(=O)N1CCc2ccccc21`, the figure is 0%; as for `CC1(C)CC(=O)N(CC(=O)NCc2ccccc2)c2ccccc2S1(=O)=O`, 0%. The value for `CC(C)OC(=O)CSc1nnc(-c2ccccn2)n1-c1ccccc1` was 8%; that for `Cc1c(NS(=O)(=O)c2ccc3c(c2)c(=O)n(C)c(=O)n3C)c(=O)n(-c2ccccc2)n1C` was 14%; that for `COc1ccc(S(=O)(=O)NCc2ccco2)cc1-c1nnc2c3ccccc3c(C)nn12` was 8%.

`CNC(=O)c1ccc2nc(NC(C)=O)sc2c1`: the inhibition was 0%. On to `CCCCCn1c(=O)[nH]c2cc(C(=O)NCCN3CCOCC3)ccc2c1=O`, for which the inhibition was 1%.

For the compound `COc1ccc(C2CC(c3cccs3)n3nc(N)nc3N2)cc1` (centres undefined), the inhibition is 0%.

For the compound `CC(=O)Nc1ccc2nc(-c3cccnc3)[nH]c2c1`, the inhibition is 0%. As for `CCCc1nnc(SCC(=O)N2CCOCC2)n1Cc1ccco1`, the figure is 0%; as for `CCCNS(=O)(=O)c1ccc(OCC(=O)Nc2ccccc2F)cc1`, 0%; as for `Cc1cc2ccccc2n1CCNC(=O)C1CC1`, 1%.

By inhibition is commonly meant the drop in the measured response relative to a control, in per cent.
